Hit rate of the full screen: of about 220,000 compounds, about 930 (0.42%) were called active. This excerpt belongs to a sample that is enriched for actives. A number with no mark means an inactive call. No stated cut-off is given here; in the data, active means inhibition above about 50%; inactive means the rest.
Target: Glycoprotein 42 (Epstein-Barr virus (strain AG876)) (UniProt Q1HVG2)
Assay: Epstein-Barr virus gp42 inhibitors, primary screen, biochemical, uHTS, fluorescence polarization (AID 1085)
Settings: Fluorescence polarization binding assay, mP read-out; hits give high values; tested at 21.74 µM

Glycoprotein 42 (Epstein-Barr virus (strain AG876)), sequence (Q1HVG2 whole entry, looked up): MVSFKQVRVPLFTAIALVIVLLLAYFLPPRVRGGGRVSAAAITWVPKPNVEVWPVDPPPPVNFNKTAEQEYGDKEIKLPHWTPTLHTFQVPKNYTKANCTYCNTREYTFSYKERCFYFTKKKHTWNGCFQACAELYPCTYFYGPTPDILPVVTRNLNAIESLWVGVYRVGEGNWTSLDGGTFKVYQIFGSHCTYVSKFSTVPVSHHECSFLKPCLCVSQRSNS

Question: How did the inhibition turn out when `CCOC(=O)C1=C(c2ccccc2)N=C2SCC(=O)N2C1c1ccc(O)c(OC)c1` (configuration not stated) was run?
Answer: -7.62%

Question: With `O=C(N/N=C/c1ccc(Cl)cc1)c1nc2ccc([N+](=O)[O-])cc2c(=O)[nH]1` as the compound, how does the inhibition read?
Answer: 78.6% (active)

Question: How did the inhibition turn out when `Cc1ccc(S(=O)(=O)C(C#N)c2nc3ccccc3nc2N2CCCC2)cc1C` (configuration not stated) was run?
Answer: 69.2% (active)

Question: With `[O-][N+]12CCCCC1CCCC2CO` (configuration not stated) as the compound, how does the inhibition read?
Answer: -12%

Question: How did the inhibition turn out when `CCN(CC)c1ccc2c(Nc3ccccc3)c(C=O)c(=O)oc2c1` was run?
Answer: -27.9%

Question: With `O=C(Nc1nnc(Cc2ccc(Cl)cc2)s1)c1cccnc1` as the compound, how does the inhibition read?
Answer: -5.07%

Question: With `CCNc1nc(N)nc(-c2cc(Cl)ccc2OC)n1` as the compound, how does the inhibition read?
Answer: -10.6%

Question: How did the inhibition turn out when `COc1cc(C(F)(F)F)nc2c(Br)c(C(C)(C)C)nn12` was run?
Answer: -5.73%

Question: With `CC(=O)Nc1ccc(NS(=O)(=O)c2cc(C)sc2C)cc1` as the compound, how does the inhibition read?
Answer: 15.2%

Question: For `CNC(=O)c1ccsc1NC(=O)c1ccc(S(=O)(=O)N2CCc3ccccc32)cc1`, which inhibition is on record?
Answer: 0.14%

Question: How did the inhibition turn out when `C[C@@H](NC(=O)OC(C)(C)C)c1nnc(S(=O)(=O)Cc2ccccc2)o1` was run?
Answer: 0.97%

Question: Which inhibition does the source give for `O=C(Nc1nnc(Cc2ccc(Cl)cc2)s1)c1ccncc1` here?
Answer: 0.5%

Question: With `CN1CCN(CCCCOc2ccccc2-c2ccccc2)CC1` as the compound, how does the inhibition read?
Answer: -24.1%

Question: How did the inhibition turn out when `Cc1cc(N2CCN(S(=O)(=O)c3ccc(C)c(C)c3)CC2)c2ccccc2n1` was run?
Answer: 12.3%

Question: `COc1ccc(N2C(=O)c3cccc4cccc(c34)C2=O)nn1` was tested. Which inhibition did it give?
Answer: 15.4%

Question: `CCCCCCCCc1c(O)nc(-n2[nH]c(C)c(CCO)c2=O)[nH]c1=O` was tested. Which inhibition did it give?
Answer: -21.7%

Question: How did the inhibition turn out when `COc1cc(C(CCN2CCN(c3ccccc3)CC2)c2c(OC)cc(OC)c3ccc(=O)oc23)cc(OC)c1OC` (configuration not stated) was run?
Answer: -16.3%

Question: For `O=c1cc(CO)oc(C(Nc2cccc([N+](=O)[O-])c2)c2ccccn2)c1O` (configuration not stated), which inhibition is on record?
Answer: -4.92%

Question: With `Cc1ccc(-c2nc(SCC(=O)Nc3ccccc3OC(F)F)c3c(C)c(C(=O)O)sc3n2)cc1` as the compound, how does the inhibition read?
Answer: 92.6% (active)

Question: Which inhibition does the source give for `CCN(CC)c1ccc2oc(=O)c(C)nc2c1` here?
Answer: 51.1% (active)

Question: `CC(=O)Nc1ccc(NC(=O)c2sc3nc4c(c(-c5ccc(C)cc5)c3c2N)CCC4)cc1` was tested. Which inhibition did it give?
Answer: -13.2%

Question: For `Cn1cnc([N+](=O)[O-])c1Sc1ccccc1`, which inhibition is on record?
Answer: -26%

Question: With `O=C(Cc1ccc(Br)cc1)N1CCN(c2ccccn2)CC1` as the compound, how does the inhibition read?
Answer: 4.9%

Question: How did the inhibition turn out when `CC1=C(C(=O)OCc2ccccc2)C(c2ccco2)n2ncnc2N1` (configuration not stated) was run?
Answer: 4.92%

Question: With `O=C(N/N=C/c1ccco1)c1csc2c1CCCC2` as the compound, how does the inhibition read?
Answer: -15.1%

Question: With `CCOC(=O)C(C)n1nc(-c2ccccc2)c2ccccc2c1=O` (configuration not stated) as the compound, how does the inhibition read?
Answer: -6.93%

Question: How did the inhibition turn out when `CCOC(=O)/C(C#N)=C/c1ccc(N2CCN(Cc3ccccc3)CC2)cc1` was run?
Answer: 128% (active)

Question: How did the inhibition turn out when `Cc1nc2ccccc2cc1C(=O)N/N=C/c1ccc([N+](=O)[O-])cc1` was run?
Answer: -3.69%

Question: `Cc1occc1C(=O)N1CCCc2ccccc21` was tested. Which inhibition did it give?
Answer: -1.51%

Question: How did the inhibition turn out when `COc1ccc(NC(=O)COc2ccc(C(=O)OCC(=O)N(C)C3CCS(=O)(=O)C3)cc2OC)cc1` (configuration not stated) was run?
Answer: -11.6%

Question: `Cc1c(C(=O)Nc2cccc(Cl)c2)cn2c(nc3ccccc32)c1C#N` was tested. Which inhibition did it give?
Answer: -23.4%

Question: `Cn1c(=O)c(=O)n(C)c2cc(S(=O)(=O)NCCN3CCN(c4ccccc4F)CC3)ccc21` was tested. Which inhibition did it give?
Answer: -5.54%

Question: How did the inhibition turn out when `CCN(CC)c1ccc2cc(C(=O)O)c(=O)oc2c1` was run?
Answer: -20.2%

Question: `Cc1ccc(NC(=S)Nc2ncccc2C)c(C)c1` was tested. Which inhibition did it give?
Answer: -9.14%

Question: How did the inhibition turn out when `CCOC(=O)CC1C(=O)NCCN1c1nc2c(C)cccn2c(=O)c1/C=C1\SC(=S)N(C(C)CC)C1=O` (configuration not stated) was run?
Answer: -14.8%

Question: How did the inhibition turn out when `COC(=O)CCCC1=CC2=CC(=O)C(C)(OC(=O)c3cccs3)C(=O)C2=CN1c1cccc(C#N)c1` (configuration not stated) was run?
Answer: 78% (active)

Question: With `CCOc1cccc(=O)c2c(C)n(CC3CCCO3)c(C)c12` (configuration not stated) as the compound, how does the inhibition read?
Answer: 14.8%

Question: How did the inhibition turn out when `CCOCCCNC(=S)N1CCC(NC(=O)C2CCCCC2)CC1` was run?
Answer: -2.69%

Question: With `CCOC(=O)N/N=C1\CC(C)S(=O)(=O)c2ccc(Cl)cc21` (configuration not stated) as the compound, how does the inhibition read?
Answer: 0.18%

Question: How did the inhibition turn out when `CC(=O)c1ccc(-c2ccc(Cn3c(C)nc4cc(N)c(C)nc43)cc2)cc1` was run?
Answer: 2.98%

Question: For `N#Cc1cccc(Nc2c3c(nc4ccccc24)CCCC3)c1`, which inhibition is on record?
Answer: 5.27%

Question: How did the inhibition turn out when `CC(=O)NNC1=Nc2ccccc2N(C)C(C)C1` (configuration not stated) was run?
Answer: -1.65%

Question: Which inhibition does the source give for `Oc1c(Cl)cc(Cl)c(Cl)c1Cc1c(O)c(Cl)cc(Cl)c1Cl` here?
Answer: 59.7% (active)

Question: For `COc1ccc(/C(C)=N/NC(=O)CCC(=O)Nc2ccc(Cl)cc2Cl)c(OC)c1`, which inhibition is on record?
Answer: -0.68%

Question: Which inhibition does the source give for `COc1ccc(/C(O)=C2/C(=O)C(=O)N(CC3CCCO3)C2c2ccc(OC)c(OC)c2)cc1` (configuration not stated) here?
Answer: -16.4%

Question: For `CCCC[C@@H]1CN=C(N)N1CCc1cc(C(F)(F)F)cc(C(F)(F)F)c1`, which inhibition is on record?
Answer: -11.3%

Question: How did the inhibition turn out when `CN(CCN1CCOCC1)Cc1nc(-c2ccc3c(c2)OCO3)no1` was run?
Answer: -2.97%

Question: `COc1cc(N2C(=O)CC3(CCCC3)CC2=O)cc(OC)c1OC` was tested. Which inhibition did it give?
Answer: -4.54%

Question: With `O=C(C1=C(O)C(=O)N(CCOCCO)C1c1ccccn1)c1cccs1` (configuration not stated) as the compound, how does the inhibition read?
Answer: -10.3%

Question: With `CC(C)(C)NC(=O)CSC(=Nc1ccccc1F)NC#N` as the compound, how does the inhibition read?
Answer: 4.3%

Question: For `Cc1cccc(N=Nc2c(C)[nH]n(-c3ccccc3)c2=O)c1`, which inhibition is on record?
Answer: 4.36%

Question: How did the inhibition turn out when `Cc1ccc(-c2cnc(NC(=O)CCC(=O)N(C)Cc3ccccc3)n2C)cc1` was run?
Answer: 4.29%

Question: `COc1cc(/C=C(\C#N)c2nc3c(s2)CC(C)CC3)ccc1O` (configuration not stated) was tested. Which inhibition did it give?
Answer: -29.5%

Question: How did the inhibition turn out when `Cc1cc(-c2nc(C)c(-c3nnc(SCC(=O)Nc4ccccc4)n3C)s2)no1` was run?
Answer: -5.93%

Question: Which inhibition does the source give for `Cc1cnc(C(=O)OCC(=O)NCCCc2ccccc2)cn1` here?
Answer: -8.79%

Question: With `CN(C)c1ccc(NC(=S)N(CCc2ccccc2)C2CC(=O)N(c3c(Cl)cccc3Cl)C2=O)cc1` (configuration not stated) as the compound, how does the inhibition read?
Answer: -7.96%

Question: How did the inhibition turn out when `COc1ccc(N2CCN(C(=O)/C(C#N)=C/c3ccccc3)CC2)cc1` was run?
Answer: -19%

Question: How did the inhibition turn out when `Cc1cccc2cc3c(N)c(C(=O)N4CCCc5ccccc54)sc3nc12` was run?
Answer: 88.5% (active)

Question: For `COC(=O)C[n+]1cccc2ccccc21`, which inhibition is on record?
Answer: 128% (active)

Question: For `NC1=NC(=O)C2(COC(c3ccccc3Cl)OC2)S1` (configuration not stated), which inhibition is on record?
Answer: -11.7%

Question: Which inhibition does the source give for `O=C(Oc1c(-c2ccco2)oc2ccccc2c1=O)c1cccnc1` here?
Answer: -4.14%

Question: For `Cc1ccc(C)c(SCc2nc3sc(C(=O)O)c(C)c3c(=O)[nH]2)c1`, which inhibition is on record?
Answer: -9.06%

Question: Which inhibition does the source give for `COc1ccc(N(CCC#N)S(=O)(=O)c2ccc(Cl)cc2)cc1` here?
Answer: -7.41%

Question: Which inhibition does the source give for `Cc1c(NC(=S)NCc2ccc(F)cc2)cccc1[N+](=O)[O-]` here?
Answer: -0.91%

Question: Which inhibition does the source give for `N#C/C(=C(/O)Cc1cccc2ccccc12)c1nc2ccccc2s1` here?
Answer: 4%

Question: With `CCOc1cc(/C=C(\C#N)c2nc(-c3cccs3)c(NC(C)=O)s2)ccc1O` as the compound, how does the inhibition read?
Answer: 93.2% (active)

Question: `O=C(c1[nH]ncc1-c1ccc(Cl)cc1)C1CO1` (configuration not stated) was tested. Which inhibition did it give?
Answer: -0.17%

Question: How did the inhibition turn out when `O=C(Nc1nnc(Cc2ccccc2)s1)c1cnccn1` was run?
Answer: 58.2% (active)

Question: For `Nc1ccc2nc3c(=O)[nH]c(=S)[nH]c3nc2c1`, which inhibition is on record?
Answer: 158% (active)

Question: Which inhibition does the source give for `O=C(NCc1ccc2c(c1)OCO2)c1ccc2c(c1)C(=O)N(CC1CCCO1)C2=O` (configuration not stated) here?
Answer: -19.8%

Question: For `CCN(CC(=O)Nc1ccc(S(=O)(=O)N2CCCC2)cc1)CC(=O)Nc1cccc(OC)c1`, which inhibition is on record?
Answer: -7.32%

Question: For `Cc1no[n+]([O-])c1COc1ccccc1/C=C1\NC(=S)NC1=O`, which inhibition is on record?
Answer: -22.4%

Question: For `O=C(COC(=O)/C=C/c1ccc(S(=O)(=O)N2CCCCCC2)cc1)NCc1ccccc1Cl`, which inhibition is on record?
Answer: -7.1%

Question: `CCOc1ccc2nc(NCCNS(=O)(=O)c3ccccc3)c(C#N)cc2c1` was tested. Which inhibition did it give?
Answer: -8.9%

Question: Which inhibition does the source give for `O=C(C1=C(O)C(=O)N(c2ncccn2)C1c1cccs1)c1ccco1` (configuration not stated) here?
Answer: 65.7% (active)

Question: With `CC[N+]1(CC)CC2=Cc3ccccc3CC2C1` (configuration not stated) as the compound, how does the inhibition read?
Answer: -0.55%

Question: For `COc1ccc(C2C=C(c3ccc(Br)cc3)Nc3nc(NS(C)(=O)=O)nn32)cc1` (configuration not stated), which inhibition is on record?
Answer: 80.6% (active)

Question: `CCN(CC)S(=O)(=O)c1ccc(Cl)c(C(=O)NC(C)C(c2cccs2)N2CCCC2)c1` (configuration not stated) was tested. Which inhibition did it give?
Answer: -7.74%

Question: With `O=C(C1=C(O)C(=O)N(Cc2ccccc2)C1c1ccco1)c1ccco1` (configuration not stated) as the compound, how does the inhibition read?
Answer: -8.71%

Question: For `O=C(N/N=C/c1ccc(OCc2ccccc2)cc1)c1ccc(O)cc1`, which inhibition is on record?
Answer: -4.07%

Question: For `CCOC(=O)/C(C#N)=C/c1ccc(N2CCCCC2)cc1`, which inhibition is on record?
Answer: -25.7%

Question: Which inhibition does the source give for `COc1ccc(/C=N/n2c(C)cc(C)cc2=O)cc1` here?
Answer: 1.02%

Question: Which inhibition does the source give for `Cc1c(C(=O)N2CCCc3ccccc32)sc2nc(-c3ccccc3)cn12` here?
Answer: -4.31%

Question: `O=C(Nc1ccc2c(c1)OCCO2)c1ccoc1` was tested. Which inhibition did it give?
Answer: -10.9%

Question: How did the inhibition turn out when `CCN(CC)P(=O)(Nc1ccc(SC(F)F)cc1)c1ccc(N(C)C)cc1NC(=O)c1ccco1` (configuration not stated) was run?
Answer: -14.5%

Question: `O=C(Nc1ccnc(-c2ccncc2)n1)c1cccs1` was tested. Which inhibition did it give?
Answer: -5.75%

Question: For `Cc1cc2nc3c(=O)n(Cc4ccccc4)c(=O)[nH]c3nc2cc1N`, which inhibition is on record?
Answer: 135% (active)

Question: `Nc1[nH]c(=S)nc2nc(-c3ccccc3)c(-c3ccccc3)nc12` was tested. Which inhibition did it give?
Answer: -1.95%

Question: How did the inhibition turn out when `CSCC[C@H](NC(=O)NC1CCCC1)C(=O)O` was run?
Answer: -16.3%

Question: How did the inhibition turn out when `COCCn1c(Cc2cccn2C)nnc1SCC(=O)Nc1nccs1` was run?
Answer: 0.89%

Question: How did the inhibition turn out when `CCO[C@@H]1OC(C(=O)N2CCOCC2)=C[C@H](C)[C@H]1CCCO` was run?
Answer: -7.59%

Question: With `CCOC(=O)C1=C(N)N(c2ccc(C)cc2)C2=C(C(=O)CCC2)C1c1cccs1` (configuration not stated) as the compound, how does the inhibition read?
Answer: -16.1%

Reference: PubChem BioAssay AID1085 (Emory University Molecular Libraries Screening Center, 2008)
